Test results reported in PubChem BioAssay (NCI).
Compounds without any hit were thinned out: in the full panel of roughly 79,000, 15% have a hit. Active and inactive are the calls of the source. No stated cut-off is given here; in the data, active means growth inhibition above about 70%; inactive means the rest.

Assays:
[1] = NCI Yeast Anticancer Drug Screen. Data for the rad50 strain (AID 155);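 further: 0% = growth of vehicle-only cultures of the same strain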; conditions: S. cerevisiae rad50 strain growth inhibition, hits give high values
Method in brief: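 DNA repair mutant yeast, compound exposure, growth read-out; inhibition is taken relative to vehicle.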

[2] = NCI Yeast Anticancer Drug Screen. Data for the mec2-1 strain (AID 157); conditions: S. cerevisiae mec2-1 strain, hits give high values
Method in brief: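 Strain: mec2-1 (DNA repair/cell cycle alteration). Compound exposure, then growth measured; inhibition expressed relative to vehicle.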

[3] = NCI Yeast Anticancer Drug Screen. Data for the sgs1 mgt1 strain (AID 161);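 further: 0% = growth of cultures given vehicle only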; conditions: S. cerevisiae sgs1 mgt1 strain, hits give high values
Method in brief: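 Read-out: growth inhibition vs vehicle controls. Cells: mutant yeast strain deficient in DNA damage repair.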

[4] = NCI Yeast Anticancer Drug Screen. Data for the cln2 rad14 strain (AID 165);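 further: 0% = growth equal to vehicle treated cultures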; conditions: S. cerevisiae cln2 rad14 strain, hits give high values
Method in brief: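 Compounds are applied to the cln2 rad14 yeast strain, and growth is then compared with that of vehicle-treated cultures to give inhibition.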

[5] = NCI Yeast Anticancer Drug Screen. Data for the bub3 strain (AID 167); conditions: S. cerevisiae bub3 mutant strain, hits give high values
Method in brief: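 In this screen, a yeast mutant lacking normal mitotic checkpoint function is challenged with compound. Relative growth versus vehicle gives the inhibition value.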

[6] = NCI Yeast Anticancer Drug Screen. Data for the mlh1 rad18 strain (AID 175); conditions: S. cerevisiae mlh1 rad18 strain growth inhibition, hits give high values
Method in brief: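 Read-out is yeast growth inhibition, calculated against vehicle-only controls. The compound was applied to a strain engineered with DNA damage repair alterations.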

[7] = at 5.0 µM (retest, dose inferred, filed as 0.5)
[8] = at 50.0 µM (retest, dose inferred, filed as 5.0)

Measured: growth inhibition

Nc1nc(N)c2c(Cl)c(CNc3ccc(Cl)c(Cl)c3)ccc2n1
inactive: [4]; [7] 46%
active: [1]; [7] 82% | [1]; [8] 98% | [1]; at 50.0 µM 88.1% | [2]; [7] 97% | [2]; [8] 98% | [2]; at 50.0 µM 91% | [3]; [7] 81% | [3]; [8] 98% | [3]; at 50.0 µM 90.8% | [4]; [8] 98% | [4]; at 50.0 µM 89.9% | [5]; [7] 74% | [5]; [8] 98% | [5]; at 50.0 µM 89.7% | [6]; [7] 75% | [6]; [8] 98%

CCN1CCC(O)(c2ccc(Oc3ccccc3)cc2)C(C(=O)c2ccc(Oc3ccccc3)cc2)C1 (stereo not drawn)
inactive: [1]; [7] 25% | [1]; [8] 19% | [1]; at 50.0 µM 32.9% | [2]; [7] -10% | [2]; [8] -8% | [2]; at 50.0 µM 22.5% | [3]; [7] 23% | [3]; [8] 28% | [3]; at 50.0 µM -21.9% | [4]; [7] 18% | [4]; [8] 35% | [4]; at 50.0 µM 0.95% | [5]; [7] 14% | [5]; [8] 38% | [5]; at 50.0 µM -23.9% | [6]; [7] 18% | [6]; [8] 40%

CN1C(c2ccccc2)CC(=NOCc2ccccc2)CC1c1ccccc1 (stereo not drawn)
active: [1]; [7] 83% | [1]; [8] 96% | [1]; at 50.0 µM 78.5% | [2]; [7] 94% | [2]; [8] 97% | [2]; at 50.0 µM 83.8% | [3]; [7] 76% | [3]; [8] 97% | [3]; at 50.0 µM 88.8% | [4]; [8] 97% | [4]; at 50.0 µM 86.6% | [5]; [7] 78% | [5]; [8] 96% | [5]; at 50.0 µM 84% | [6]; [7] 94% | [6]; [8] 96%
inactive: [4]; [7] 65%

CC1OC(OC2CC(O)(C(=O)CO)Cc3c(O)c4c(c(O)c32)C(=O)c2ccccc2C4=O)CC(N)C1O (stereo not drawn)
inactive: [2]; [7] 62% | [4]; [7] 57% | [5]; [7] 56%
active: [1]; [7] 87% | [1]; [8] 96% | [1]; at 50.0 µM 87.8% | [2]; [8] 95% | [2]; at 50.0 µM 91.1% | [3]; [7] 86% | [3]; [8] 97% | [3]; at 50.0 µM 89.5% | [4]; [8] 95% | [4]; at 50.0 µM 87.3% | [5]; [8] 96% | [5]; at 50.0 µM 89.1% | [6]; [7] 77% | [6]; [8] 94%

O=c1c(Cl)c(Cl)cnn1CCCl
active: [1]; [8] 92% | [1]; at 50.0 µM 74.9% | [6]; [8] 71%
inactive: [1]; [7] 40% | [2]; [7] 9% | [2]; [8] 48% | [2]; at 50.0 µM 17.6% | [3]; [7] -1% | [3]; [8] 47% | [3]; at 50.0 µM -15.6% | [4]; [7] 6% | [4]; [8] 32% | [4]; at 50.0 µM 7.15% | [5]; [7] -6% | [5]; [8] 69% | [5]; at 50.0 µM -10.5% | [6]; [7] 15%

Cc1n(Cc2ccccc2)c2c([n+]1C)C(=O)c1ccccc1C2=O
active: [1]; [8] 97% | [1]; at 50.0 µM 86.2% | [2]; [8] 98% | [2]; at 50.0 µM 91.8% | [3]; [8] 98% | [3]; at 50.0 µM 91.2% | [4]; [8] 92% | [4]; at 50.0 µM 89.2% | [5]; [7] 72% | [5]; [8] 98% | [5]; at 50.0 µM 89.2% | [6]; [7] 78% | [6]; [8] 97%
inactive: [1]; [7] 44% | [2]; [7] 50% | [3]; [7] 55% | [4]; [7] 34%

CCCCCCCCCCNC1CC(OC2CC(O)(C(O)CO)Cc3c(O)c4c(c(O)c32)C(=O)c2c(OC)cccc2C4=O)OC(C)C1O (stereo not drawn)
inactive: [5]; [7] 49%
active: [1]; [7] 96% | [1]; [8] 97% | [1]; at 50.0 µM 85.8% | [2]; [7] 99% | [2]; [8] 98% | [2]; at 50.0 µM 89.7% | [3]; [7] 95% | [3]; [8] 98% | [3]; at 50.0 µM 90.2% | [4]; [7] 80% | [4]; [8] 96% | [4]; at 50.0 µM 88.2% | [5]; [8] 97% | [5]; at 50.0 µM 87.8% | [6]; [7] 99% | [6]; [8] 96%

Nc1ccc(Cn2ccc3c4c(N)nc(N)nc4ccc32)cc1
active: [1]; [8] 83% | [2]; [8] 96% | [3]; [8] 88% | [3]; at 50.0 µM 72.7% | [5]; [8] 84% | [6]; [8] 87%
inactive: [1]; [7] 14% | [1]; at 50.0 µM 33.7% | [2]; [7] 29% | [2]; at 50.0 µM 68.3% | [3]; [7] 7% | [4]; [7] 6% | [4]; [8] 60% | [4]; at 50.0 µM 63.2% | [5]; [7] -10% | [5]; at 50.0 µM 41.4% | [6]; [7] 13%

CC1CC[P+](c2ccccc2)(c2ccccc2)c2c1ccc1ccccc21 (stereo not drawn)
inactive: [2]; [7] 54% | [4]; [7] 30% | [5]; [7] 67% | [6]; [7] 64%
active: [1]; [7] 76% | [1]; [8] 98% | [1]; at 50.0 µM 84.9% | [2]; [8] 98% | [2]; at 50.0 µM 90.2% | [3]; [7] 81% | [3]; [8] 98% | [3]; at 50.0 µM 91.2% | [4]; [8] 97% | [4]; at 50.0 µM 88.8% | [5]; [8] 99% | [5]; at 50.0 µM 88.6% | [6]; [8] 97%
